Screening data (PubChem BioAssay)
BAZ2B block: inhibitors of human BAZ2B bromodomain; Q9UIF8; AlphaScreen BAZ2B-H3K14Ac peptide displacement; Potency, µM (top dose mostly 114 µM), for inactives: at the top dose activity change, negative = inhibition, usual class: inhibitors; 360,000 tested, 4.4% active; also: % is scaled to controls: 0 for no effect and ±100 for the full control effect; nearly all actives have a fitted effect of over 60% in size
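AlphaScreen displacement: compounds (up to 110uM) incubated 30 min at room temperature with a preformed 50 nM BAZ2B/50 nM biotinylated H3K14Ac peptide complex in PBS pH 7.4 with Tween-20. Donor and acceptor beads at 10 ug/mL final added, 20 min light-protected before reading.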
G9a inh: inhibitors of human histone lysine methyltransferase G9a; G9a H3K9 monomethylation, AlphaScreen, 2 h; Potency, µM (series often up to 102 µM), inactives show at the highest dose activity, negative = inhibition, hits mostly inhibitors; 350,000 tested, 8.8% active; also: % is scaled to controls: 0 for no effect and ±100 for the full control effect; nearly all actives have a fitted effect of over 75% in size
Target sequence (Q96KQ7 913-1193 limits assumed): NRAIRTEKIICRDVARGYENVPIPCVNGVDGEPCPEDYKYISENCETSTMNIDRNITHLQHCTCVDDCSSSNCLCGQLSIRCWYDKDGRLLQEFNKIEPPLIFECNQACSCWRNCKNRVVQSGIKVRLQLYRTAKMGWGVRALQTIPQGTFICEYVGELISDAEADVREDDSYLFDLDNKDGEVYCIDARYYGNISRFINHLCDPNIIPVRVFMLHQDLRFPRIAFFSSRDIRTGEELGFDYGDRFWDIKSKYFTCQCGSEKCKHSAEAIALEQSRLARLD
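AlphaScreen detection with an anti-monomethyl H3K9 antibody quantified product after a 2 h room-temperature reaction containing 500 nM biotinylated H3K9 peptide, 20 µM SAM and 20 nM enzyme, which had been preincubated 15 min with compound.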
HP1b chromo inh: HP1-beta chromodomain-methylated histone interaction inhibition | AlphaScreen HP1-beta / biotin-H3K9me3 peptide binding | Potency, µM (highest dose often 114 µM), for inactives: at the top dose activity change, negative = inhibition, actives largely listed as inhibitors | 390,000 tested, 0.56% active; also: nearly all actives have a fitted effect of over 70% in size
Target sequence (P83916 whole entry, looked up): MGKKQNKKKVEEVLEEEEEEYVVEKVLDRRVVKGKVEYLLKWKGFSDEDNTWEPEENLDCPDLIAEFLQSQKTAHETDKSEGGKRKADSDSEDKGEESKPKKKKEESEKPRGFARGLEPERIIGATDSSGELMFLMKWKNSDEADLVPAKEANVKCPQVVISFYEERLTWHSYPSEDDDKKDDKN
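AlphaScreen: HP1-beta (50 nM) preformed 30 min with biotin-H3(1-18)K9me3 peptide (50 nM) in PBS pH 7.4, 0.01% Tween-20. Compound added for 30 min at RT, then streptavidin donor/nickel chelate acceptor beads (10 ug/mL) for 30 min.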
Sfp inh: inhibitors of Bacillus subtilis Sfp phosphopantetheinyl transferase | 310,000 tested, 3.5% active | AID 1490 | Biochemical Sfp PPTase activity, qHTS | Potency, µM, without a hit: largest response in the series, negative = inhibition, actives largely listed as inhibitors;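 also: the enzyme is Sfp with the accession as filed and its product quenches rhodamine fluorescence; 0% = enzyme reaction without inhibitor and -100% = no enzyme wells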
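Sfp 15 nM + cpd, 15 min RT; start w/ rhodamine-CoA 5 uM, BHQ-2-YbbR 12.5 uM (final); 50 mM Hepes pH 7.6, 10 mM MgCl2, 0.01% NP-40, 0.01% BSA; read 525/598 nm at 0 and 30 min.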
L3MBTL1 block: L3MBTL1 (human) inhibition | AID 485360 | Potency, µM (titrated, usually from 57.1 µM), for inactives: top-dose activity, negative = inhibition, usual class: inhibitors | Q9Y468 | 230,000 tested, 0.66% active | AlphaScreen L3MBTL1–H3K9me1 peptide binding; also: % is scaled to controls: 0 for no effect and ±100 for the full control effect; nearly all actives have a fitted effect of over 60% in size
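AlphaScreen assay: L3MBTL1 (50 nM final) was preincubated 30 min at room temperature with biotinylated H3(1-15)K9me1 peptide (75 nM final), then 30 min with library compounds; streptavidin donor and nickel chelate acceptor beads (10 ug/mL final) added, 30 min dark.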
JMJD2A Tudor inh: blocks the human JMJD2A Tudor domain; AlphaScreen JMJD2A-Tudor / H3K4me3 peptide binding; Potency, µM (highest dose often 114 µM), for the others: top-dose activity change, negative = inhibition, hits mostly inhibitors; 390,000 tested, 4.4% active; also: % is scaled to controls: 0 for no effect and ±100 for the full control effect; nearly all actives have a fitted effect of over 50% in size
Numbers without * were called inactive; ? = inconclusive; / = no result given; [ ] = dose if it differs, or a comment. Sampled rows, rich in hits. Any-hit rate of the full collection: about 12%. Calls follow the shape of the dose curve; as a rule, active = well fitted curve in the direction sought with a large enough effect; inconclusive = small, poorly fitted or top-dose-only effect, or another doubt; inactive = no such curve, though single readings can be large; an effect the other way counts as inactive or inconclusive. Potency is read from the fitted curve at half-maximal effect.

SMILES	BAZ2B block	G9a inh	HP1b chromo inh	Sfp inh	L3MBTL1 block	JMJD2A Tudor inh
COc1cc(OC)c(OC)cc1/C=C1\CC(C)C/C(=C\c2cc(OC)c(OC)cc2OC)C1=O (stereo unspecified)	11.2µM*	31.6µM*	?	44.7µM*	/	20µM*
O=C(CN1C(=O)S/C(=C\c2ccc(Cl)cc2)C1=O)NC1C=CS(=O)(=O)C1 (stereo unspecified)	-13.2%[57.1 µM]	10.2%	-0.2%	-4.2%	/	20µM*
CC(C)c1ccc(C2C3=C(CC(C)(C)CC3=O)NC3=C2C(=O)c2ccccc23)cc1 (stereo unspecified)	?	?	-35.8%	-15.9%	-29.6%	?
CCCCn1c(N)c(N(CCC(C)C)C(=O)C2CCCC2)c(=O)[nH]c1=O	-3.2%	20µM*	50.9%	/	1.6%	-4.7%
CCN(C(=O)Cn1c(=O)oc2cc(S(=O)(=O)N3CCCCCC3)ccc21)c1cccc(C)c1	0.2%	6.0%[59 µM]	51.5%	/	/	-8.7%
CC(C)C[C@@H](CC(=O)N[C@@H](CCC(=O)O)CC(=O)O)NC(=O)[C@@H]1CCCC[C@H]1NC(=O)C[C@H](CCCN)NC(=O)C[C@H](Cc1ccccc1)NC(=O)[C@@H]1CCCC[C@H]1N	/	/	/	-16.1%	/	/
Cc1nc2ccc(Cl)cc2nc(C)/c1=N\O	-0.6%	28.2µM*	34.3%	1.3%	-3.9%	-12.5%
O=C(Cn1c(-c2ccccn2)nc2ccccc21)N/N=C/c1ccccn1	/	-31.9%	31.3%	?	/	-13.7%
CCCC12CN3CC(C)(CN(C1)C3c1cn(CC)c3ccccc13)C2=O (stereo unspecified)	-31.2%	-47.3%[59 µM]	-7.0%	/	/	?
CN1CCN(CC(=O)c2ccccc2F)CC1	22.4µM*	4.47µM*	?	56.2µM*	/	6.31µM*
CC(NC(=O)/C(C#N)=C/c1ccc([N+](=O)[O-])o1)c1ccccc1 (stereo unspecified)	?	44.7µM*	-16.3%	-18.3%	/	?
S=C(Nc1ccc(Nc2ccccc2)cc1)Nc1ccccn1	15.8µM*	10µM*	?	11.5%	-22.9%	20µM*
Cc1nc2ccccc2c(=O)n1/N=C/c1ccc(O)c(O)c1O	?	1.26µM*	?	7.08µM*	/	14.1µM*
CCOC(=O)C1CCCN(c2c(C(=O)c3ccccc3)cnc3ccc(OC)cc23)C1 (stereo unspecified)	?	56.2µM*	38.9%	-3.6%	/	-31.7%
Cc1cc([N+](=O)[O-])nn1CCCC(=O)Nc1cc(Oc2ccccc2)cc([N+](=O)[O-])c1	?	39.8µM*	0.7%	-2.2%	-10.5%	?
CCOC(=O)c1c(-c2ccc(OC)cc2)csc1NC(=O)CCN1CCOCC1	22.4µM*	3.55µM*	?	35.5µM*	-1.2%[2.29 µM]	20µM*
CCC(Sc1ccc(C(=O)O)cc1)C(=O)O (stereo unspecified)	-4.3%	-0.4%[59 µM]	32.2%	23.2%	-5.8%	-11.8%
CC1(C)c2[nH]c3ccccc3c2C[C@H]2C(=O)N(CCCO)CC(=O)N21	3.3%	6.0%	22.3%	7.7%	/	6.0%
Cc1noc(C)c1-c1cc(NCc2ccccc2)ncn1	/	/	/	-1.2%	/	/
COc1ccc(/C(O)=C2/C(=O)C(=O)N(CC3CCCO3)C2c2cccc(O)c2)cc1 (stereo unspecified)	-26.1%	?	-3.5%	11.0%	0.3%	50.1µM*
Cn1c(N)c(C(=O)COC(=O)c2cc(-c3ccccc3)nc3ccccc23)c(=O)n(Cc2ccccc2)c1=O	-9.9%	?	8.9%	3.5%	-6.2%	-32.6%
O=C(c1ccc(Cl)cc1)c1cnc(Nc2ccccc2Cl)s1	-4.3%	/	30.0%	-20.1%	10.5%	1.5%
C[C@@H]1CCC2[C@](C)(CO)C(O)CC[C@@]2(C)[C@@]12CC[C@](CO)(CCO)O2 (stereo partly specified)	/	/	/	25.8%	/	/
Cc1ccc(NCC(=O)Nc2ccc(Br)cc2)cc1C	?	56.2µM*	37.4%	14.6%	/	-15.3%
COc1cc(OC)c(NS(=O)(=O)c2c(C)nc3sc(C)cn3c2=O)cc1Cl	?	-33.6%[59 µM]	40.6%	/	/	-18.3%
SMILES	BAZ2B block	G9a inh	HP1b chromo inh	Sfp inh	L3MBTL1 block	JMJD2A Tudor inh
O=S(=O)(Cc1ccccc1)N1CCN(Cc2ccc(Br)cc2)CC1	-12.0%	11.8%	?	13.4%	/	3.55µM*
Cc1cccc(S(=O)Cc2ccc(C(=O)NC3CCCCCC3)o2)c1 (stereo unspecified)	-11.9%	-5.9%[59 µM]	35.3%	/	/	3.7%
CCC(=O)N1CCc2cc(S(=O)(=O)NC(C(=O)NCCc3ccc(OC)c(OC)c3)C(C)C)ccc21 (stereo unspecified)	/	-2.0%[59 µM]	35.3%	/	/	-19.3%
COc1ccc(-c2noc(CCC(=O)N(C)c3cc(Cl)ccc3OC)n2)cc1	7.2%	16.8%[59 µM]	39.2%	/	/	7.5%
CCOC(=O)C1CCN(S(=O)(=O)c2ccc3c(c2)CC(=O)N3C)CC1	-12.7%	44.7µM*	-10.8%	-7.8%	/	?
CC[C@H](C)[C@H](NC(=O)[C@H](C)NC(=O)[C@H](CC(N)=O)NC(=O)[C@H](CCCCN)NC(=O)[C@H](Cc1ccccc1)NC(=O)[C@H](CC(C)C)NC(=O)[C@@H](NC(=O)[C@@H](NC(=O)[C@H](CC(C)C)NC(=O)[C@@H]1CCCN1C(=O)[C@@H](NC(=O)[C@H](CCC(N)=O)NC(=O)[C@H](CO)NC(=O)[C@H](CCCCN)NC(=O)[C@H](CCC(=O)O)NC(=O)[C@H](CO)NC(=O)[C@@H](NC(=O)[C@H](CCSC)NC(=O)[C@H](Cc1ccccc1)NC(=O)CNC(=O)CNC(=O)[C@@H](N)Cc1ccc(O)cc1)[C@@H](C)O)[C@@H](C)O)C(C)C)[C@@H](C)O)C(=O)N[C@H](C(=O)N[C@@H](CCCCN)C(=O)N[C@@H](CC(N)=O)C(=O)N[C@@H](C)C(=O)N[C@@H](Cc1ccc(O)cc1)C(=O)N[C@@H](CCCCN)C(=O)N[C@@H](CCCCN)C(=O)NCC(=O)N[C@@H](CCC(=O)O)C(=O)O)[C@@H](C)CC	/	21.2%[59 µM]	/	1.0%	/	/
Cc1ccc(Nc2nc3nonc3nc2Nc2cccc(C(F)(F)F)c2)cc1Cl	?	?	4.6%	/	/	?
Cc1cc(C)cc(NC(=O)C2CCN(C(=O)c3cnn(-c4ccccc4)c3-n3cccc3)CC2)c1	-23.2%	1.2%[59 µM]	25.2%	/	/	-20.8%
O=c1c(O[C@@H]2O[C@H](CO)C(O)C2O)c(-c2ccc(O)c(O)c2)oc2cc(O)cc(O)c12 (stereo partly specified)	/	/	14.3%	/	14.1µM*	-29.9%
CC1(C)CC(=O)C(C(c2ccco2)C2C(=O)CC(C)(C)CC2=O)C(=O)C1	-25.4%	?	51.0%	50.1µM*	-5.1%	?
CC(C)CCn1c(=O)c2ccccc2n2c(=S)[nH]nc12	44.7µM*	1.41µM*	70.8µM*	56.2µM*	/	3.55µM*
CCOC(=O)c1c(C)n(-c2ccc(C)cc2)c2c(C(C(C)=O)C(=O)O)c(Br)c(O)c(O)c12 (stereo unspecified)	10.9%	?	?	0.891µM*	/	-35.7%
Cc1ccc(C(=O)OC2=C(C(=O)c3ccccc3)N(C)S(=O)(=O)c3ccccc32)cc1	-20.4%	?	-5.5%	/	/	?
O=S(=O)(NCc1ccccn1)c1cccc2nsnc12	?	20µM*	27.0%	-15.8%	/	?
O=c1c(-c2cccc(Cl)c2)nc2cncnc2n1C1CC1	/	-2.2%[0.501 µM]	/	18.1%	/	/
CCCN1C(=O)C2(c3ccccc31)c1c(oc3cc(C)c(C)cc3c1=O)C(=O)N2CCCOC (stereo unspecified)	-0.6%	-0.9%[59 µM]	3.1%	/	/	-22.6%
S=c1[nH]nc(-c2ccco2)n1-c1ccc(Cl)cc1	-15.3%	?	-7.7%	-14.8%	0.3%	31.6µM*
CCOc1ccc(/C=N/n2cc(-c3ccccc3)[nH]c2=S)cc1	-19.3%	?	?	5.9%	-28.8%	-28.0%
CN1CCc2nc(SCCOc3ccccc3)c(C#N)cc2C1	2.6%	?	30.7%	-8.8%	-7.8%	-8.8%
CC(=O)Nc1ccc(-c2csc(NC(=O)c3ccc(C)o3)n2)cc1	-34.1%	44.7µM*	16.8%	-3.1%	/	-13.3%
CCCCOC(=O)C1=C(C)Nc2ncnn2C1c1ccc(OC)c(OC)c1 (stereo unspecified)	?	50.1µM*	35.0%	7.9%	-2.5%	-28.8%
